# Experimental data taken from the supplement of paper PMC7801607.
# Experiments:
# CHO = experiment: % viability of CHO cells (MTT); higher = less toxic; settings: 48 h
# Summary of the method: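 For 48 h, attached CHO cells (10^6 cells/well, 200 µL, seeded the night before) were kept in fresh medium carrying compound at 2 or 20 µM. A colorimetric tetrazolium (MTT) assay then gave survival as percent viability versus untreated cells.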
# HepG2-A16-CD81 = experiment: % inhibition of HepG2 viability (CellTiter-Glo); higher = more toxic; settings: 5 µM
# [1] = test system: Plasmodium falciparum NF54 stage IV/V gametocytes; experiment: % inhibition of gametocyte viability (PrestoBlue); higher = more inhibition; settings: 48 h
# Summary of the method: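 Stage IV/V NF54 gametocytes at 2% gametocytaemia and 5% haematocrit (100 µL/well) were treated with compound at 1 or 5 µM and incubated for 48 h at 37 °C under stationary, hypoxic conditions. PrestoBlue (10 µL) was then added for 2 h, and fluorescence at 612 nm was read on 70 µL of transferred supernatant. Percent inhibition of gametocyte viability was normalised to vehicle and kill controls within one run.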
# [2] = test system: Plasmodium falciparum NF54 asexual blood stage; experiment: % inhibition of asexual blood stage proliferation (pLDH); higher = more inhibition; settings: 72 h
# Summary of the method: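 Plasmodium falciparum NF54 ring-stage cultures (1% haematocrit, 2% parasitaemia) were incubated with compound at 2 or 20 µM for 72 h at 37 °C under 4% CO2, 3% O2 and 93% N2. Survival was read at 620 nm with the parasite lactate dehydrogenase assay. Results were reported as percent inhibition of asexual proliferation relative to controls.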
# [3] = test system: Plasmodium falciparum NF54 stage IV/V gametocytes; experiment: % inhibition of gametocyte viability (ATP bioluminescence); higher = more inhibition; settings: 24 h
# Summary of the method: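 Stage IV/V NF54 gametocytes from density gradients (30,000 per well, 96-well plates) were incubated with compound at 1 or 5 µM for 24 h at 37 °C. A single run supplied percent inhibition of gametocyte viability, based on ATP measured with Promega BacTiter Glo and normalised to control wells.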
# [4] = test system: Plasmodium falciparum NF54 stage IV/V gametocytes; experiment: % inhibition of gametocyte viability (luciferase reporter); higher = more inhibition; settings: 48 h
# Summary of the method: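 Stage IV/V gametocytes of the NF54-Pfs16-GFP-Luc line (2% gametocytaemia, 2% haematocrit) were exposed to compound at 1 or 5 µM. Incubation was 48 h at 37 °C, stationary and hypoxic. Luminescence was read on 30 µL lysate plus 30 µL Promega luciferin substrate on a GloMax-Multi+ reader with 10 s integration. Percent inhibition was normalised to DMSO and kill controls from a single run.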
# [5] = test system: Plasmodium berghei ANKA liver stage in HepG2-A16-CD81; experiment: % inhibition of liver stage parasite viability (luciferase); higher = more inhibition; settings: 5 µM; 48 h
# Procedure: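 Single-concentration screen of the MMV Pandemic Response Box. P. falciparum NF54 asexual blood stages: pLDH assay, 72 h at 37 °C, 2 and 20 µM, n=2. Stage IV/V gametocytes (NF54): luciferase reporter (NF54-Pfs16-GFP-Luc, 48 h), ATP bioluminescence (24 h) and PrestoBlue (48 h) at 1 and 5 µM, n=1. P. berghei liver stage (luciferase in HepG2-A16-CD81, 48 h post infection) at 5 µM, n=4. All normalised to DMSO and kill controls as % inhibition.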
# 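For % inhibition of HepG2 viability (CellTiter-Glo) in this document: HepG2-A16-CD81 hepatoma cells plated as in the liver-stage assay but without sporozoites, with DMSO wells as negative and 25 µM puromycin as positive control.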
SMILES,% viability of CHO cells (CHO; 2 µM),% viability of CHO cells (CHO; 20 µM),% inhibition of HepG2 viability (HepG2-A16-CD81),% inhibition of gametocyte viability ([1]; 1 µM),% inhibition of gametocyte viability ([1]; 5 µM),% inhibition of asexual blood stage proliferation ([2]; 2 µM),% inhibition of asexual blood stage proliferation ([2]; 20 µM),% inhibition of gametocyte viability ([3]; 1 µM),% inhibition of gametocyte viability ([3]; 5 µM),% inhibition of gametocyte viability ([4]; 1 µM),% inhibition of gametocyte viability ([4]; 5 µM),% inhibition of liver stage parasite viability [5]
CCCCCCCCCN1C[C@@H](O)[C@H](O)[C@@H](O)[C@@H]1CO,94.1%,58.9%,4.62%,< 0%,3.2%,38.4%,25.3%,< 0%,< 0%,2.02%,2.49%,-1.14%
CS(=O)(=O)c1ccc(Oc2ccc(Cl)cc2)cc1,98.9%,121%,-1.85%,21.5%,13.8%,28.1%,69.1%,< 0%,< 0%,< 0%,< 0%,9.76%
C[C@H](Cn1cnc2c(N)ncnc21)OCP(=O)(O)O,89.8%,99.9%,-1.34%,10.5%,17.7%,-36.5%,46.2%,5.56%,< 0%,9.2%,< 0%,9.32%
Fc1ccc(-c2nc(-c3c[nH]c4ccc(Br)cc34)[nH]c2-c2ccc(F)cc2)cc1,97.3%,-2.96%,1.87%,< 0%,< 0%,74%,83.7%,< 0%,< 0%,< 0%,< 0%,27.7%
O=C(Nc1ccc(Cl)c(C(F)(F)F)c1)C(CCCl)C(=O)Nc1ccc(Cl)c(C(F)(F)F)c1,84%,93.6%,5.66%,< 0%,< 0%,19.9%,27.7%,< 0%,< 0%,< 0%,< 0%,11.8%
NCCCc1ccccc1C(=O)Nc1ncc([N+](=O)O)s1,104%,62.7%,0.282%,32.9%,23.9%,-16.4%,-1.52%,0.0401%,< 0%,< 0%,< 0%,7.1%
CO/N=C(\C(=O)N[C@@H]1C(=O)N2C(C(=O)OCOC(=O)C(C)(C)C)=C(/C=C\c3scnc3C)CS[C@H]12)c1csc(N)n1,146%,60.3%,-3.45%,< 0%,1.37%,7.74%,37.7%,0.449%,5.98%,< 0%,22.6%,34%
Cc1cc(-c2ccccc2)c(C(=O)C(=O)Nc2ccc(N3CCN(c4ncc(F)cn4)CC3)cc2)n1C,90.7%,72.7%,10.6%,< 0%,< 0%,2.18%,63.9%,5.9%,5.39%,< 0%,< 0%,58.8%
COc1cc(NC(=O)CN2C(=O)NC(c3ccccc3)(c3ccccc3)C2=O)cc(OC)c1,91.4%,102%,-3.2%,< 0%,28.9%,-4.55%,7.51%,< 0%,< 0%,< 0%,8.59%,9.85%
CC[C@H](CO)Nc1nc(NCc2ccccc2)c2ncn(C(C)C)c2n1,157%,60.7%,10.6%,< 0%,< 0%,-11.2%,88%,1.02%,< 0%,6.71%,< 0%,26.6%
Clc1cc2nc(C3CCNCC3)n(Cc3ccc(CNCCc4cnc[nH]4)cc3)c2cc1Cl,88.7%,96.1%,2.02%,< 0%,1.67%,27.7%,98%,< 0%,0.428%,< 0%,< 0%,45.7%
CCc1cc(CCC(=O)Nc2ccccc2O)c(=O)[nH]c1C,90.7%,106%,0.672%,5.05%,16.3%,-8.67%,47.7%,< 0%,< 0%,< 0%,< 0%,17.8%
COc1cc2c(O)c3c(c(-c4ccc5c(c4)OCO5)c2cc1OC)C(=O)OC3,98%,86.4%,58.9%,13%,17.7%,44.2%,99.9%,< 0%,< 0%,< 0%,< 0%,58.4%
Oc1cc(-c2cccc3ccccc23)[nH]n1,109%,68.8%,2.56%,4.17%,26.7%,3.8%,-4.8%,< 0%,< 0%,< 0%,< 0%,45.4%
CC(C)N(c1cc(-c2ccccc2)sc1C(=O)O)C(=O)[C@H]1CC[C@H](C)CC1,91.8%,103%,-2.07%,18.3%,14.3%,28.8%,44.9%,4.36%,< 0%,4.34%,< 0%,20.5%
CC1CN(c2ncnc3c2c(-c2ccccc2)cn3-c2ccc(F)cc2)CC(C)O1 (stereo not drawn),82.6%,122%,6.07%,17.3%,1.77%,75.6%,95.5%,< 0%,< 0%,< 0%,< 0%,37.1%
NC(=O)c1[nH]c2ccc(S(N)(=O)=O)cc2c1-c1ccccc1,93.5%,98.8%,8.64%,< 0%,19.1%,16.9%,72.7%,< 0%,< 0%,11.7%,< 0%,21.9%
CCc1ccc(C2CC(C(F)(F)F)n3ncc(C(=O)NCc4ccc(OC)cc4)c3N2)cc1 (stereo not drawn),83%,61.2%,8.05%,< 0%,34.6%,37.2%,67.7%,2.93%,4.83%,< 0%,6.49%,32.1%
CNCC(=O)OCc1cccnc1N(C)C(=O)OC(C)[n+]1cnn(C[C@](O)(c2cc(F)ccc2F)[C@@H](C)c2nc(-c3ccc(C#N)cc3)cs2)c1 (stereo partly drawn),94.9%,98.8%,14.7%,8.15%,23.3%,0.721%,37.7%,< 0%,< 0%,< 0%,< 0%,29.6%
CN(O)C(=O)c1cc2c(CN3CCC[C@H]3C(N)=O)cn(Cc3ccc(F)cc3)c2cn1,96%,119%,-5.55%,31.6%,30.7%,16.8%,52.7%,< 0%,< 0%,< 0%,< 0%,24.6%
O=C1NC(=O)C(Br)=C1Br,118%,103%,5.44%,13.6%,< 0%,42.2%,102%,0.158%,< 0%,< 0%,11.4%,35.8%
COC(=O)Nc1nc2c(C)cccc2[nH]1,101%,86.1%,-1.33%,< 0%,< 0%,-2.03%,-14%,< 0%,< 0%,< 0%,< 0%,3.06%
Cc1c(CN(C)C(=O)/C=C/c2cnc3c(c2)C(C)(C)C(=O)N3)oc2ccccc12,105%,87.2%,9.28%,< 0%,9.55%,13.1%,78.8%,< 0%,< 0%,< 0%,15.2%,11.2%
CC(C)(C)c1cc(C(=O)/C(C#N)=N/Nc2cccc(Cl)c2)no1,113%,97.4%,44.1%,< 0%,< 0%,-1.08%,24.2%,< 0%,< 0%,< 0%,< 0%,51.5%
